A selection: hits, their analogues and other compounds. The true share with any hit is near 19%.
DT40 TDP1 no CPT: qHTS for Inhibitors of human tyrosyl-DNA phosphodiesterase 1 (TDP1): qHTS in cells in absence of CPT; DT40 Tdp1-/- hTDP1 cells, no CPT, ATP luminescence, 48 h; Potency, µM (series often up to 46.2 µM), for inactives: at the top dose activity change, negative = growth inhibition, usual class: inhibitors; 420,000 compounds, 15% hits; AID 686978, 2013; note: potency is the fitted concentration of half-maximal effect; nearly all actives have a fitted effect of over 55% in size
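Stably hTDP1-transfected Tdp1-null chicken DT40 cells were treated with library compounds minus camptothecin and grown for at least 48 hr at 37 °C, after which cellular ATP was quantified by luminescence.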
TDP1 cell CPT: growth inhibition of DT40 Tdp1-/-;hTDP1 cells with camptothecin (screen for TDP1 inhibitors). chicken DT40 Tdp1-/-;hTDP1 cells + 20 nM CPT, ATP luminescence, 48 h. 420,000 compounds, 12% hits. Potency, µM (titrated, usually from 46.2 µM), for the others: at the highest dose activity change, negative = growth inhibition, usual class: inhibitors; note: potency is the fitted concentration of half-maximal effect; nearly all actives have a fitted effect of over 55% in size
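Chicken DT40 Tdp1-/- cells complemented with human TDP1, 400 cells/well, exposed to compounds plus 20 nM camptothecin for at least 48 h at 37 C; viability read as ATP content by CellTiter-Glo luminescence.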
IL1B secr inh: blocks inflammasome-driven IL-1 beta release; THP-1 LPS/ATP IL-1B secretion, AlphaLISA, 16 h; active compounds read low; activity change, % at 57.5 µM; 360,000 compounds, 4.7% hits; AID 743279; in the data active = activity change below about -50%; inconclusive = mostly about -30% to -49%
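Secreted IL-1B measured by AlphaLISA bead assay after 16 h compound exposure of THP-1 cells; compounds (final up to 57.5 uM) added 1 h before LPS (250 ng/mL) and ATP (1.25 mM) stimulation; lower signal means less secretion.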
HT1080 IDH1KD tx: kills HT-1080 cells with IDH1 knockdown | HT-1080 IDH1 knockdown viability, ATP luminescence, 48 h | Potency, µM (top dose mostly 46.1 µM), inactives show at the top dose activity, negative = toxicity, hits mostly cytotoxic | 360,000 compounds, 2% hits | AID 686971;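 note: potency is the fitted concentration of half-maximal effect; 0% = DMSO wells and -100% = cell-free medium wells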
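Using the IDH1-knockdown HT-1080 line run in the same batch and compound series as the NT line, viability after 48 h at 37 °C was determined by CellTiter-Glo luminescence and expressed as % activity.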
HT1080-NT tox: kills 2HG-producing HT-1080-NT fibrosarcoma cells; Potency, µM (highest dose often 46.1 µM), without a hit: at the top dose activity, negative = less viability, actives largely listed as cytotoxic; 360,000 compounds, 1.6% hits; HT-1080-NT fibrosarcoma viability, CellTiter-Glo ATP luminescence, 48 h;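 note: NT is the 2HG producing partner of a matched IDH1 knockdown line; potency is the fitted concentration of half-maximal effect; 0% = DMSO-treated cells and -100% = media-only wells without cells; nearly all actives have a fitted effect of over 55% in size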
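HT-1080-NT; 750 cells/well; 5% FBS RPMI; 48 h compound, 37 degrees C; CellTiter-Glo luminescence; curve fitting and curve-class assignment.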
* = called active by the depositor; u = inconclusive; x = not tested or not shown; ! = repeats disagree. Unless noted, calls come from the whole dose curve; as a rule, active = well fitted curve in the direction sought with a large enough effect; inconclusive = small, poorly fitted or top-dose-only effect, or another doubt; inactive = no such curve, though single readings can be large; an effect the other way counts as inactive or inconclusive. Unless noted, % is set by controls: 0 for no effect and ±100 for the full control effect.

SMILES | DT40 TDP1 no CPT | TDP1 cell CPT | IL1B secr inh | HT1080 IDH1KD tx | HT1080-NT tox
CCOC(=O)N1CCC(NC(=O)C2CCN(C(=O)c3cc4oc(C)cc4n3Cc3c(F)cccc3Cl)CC2)CC1 | 15µM* | u | 23 | -11% | 0%
C#Cc1ccc([C@H]2C=C(C(=O)Nc3ccccc3)O[C@@H](OCc3ccc(CO)cc3)C2)cc1 | u | u | -57* | -15% | u
CC1CCC2(CC1)NC(=S)N(C(C)(C)C)N2 (centres undefined) | -12% | 7% | x | 3% | 3%
O=C(N/N=C(\Cc1ncc[nH]1)c1ccccc1)c1ccncc1 | 4.6µM* | 4.6µM* | 59 | 4.1µM* | -27%
Cc1ccc(-c2nn(-c3ccccc3)cc2/C=N/O)cc1 | -13% | 21% | -81* | u | u
COCCn1c(=O)c(C)nc2cnc(Nc3cccc(OC)c3)nc21 | -26% | u | x | x | x
COc1ccc(-c2cc(C)no2)cc1S(=O)(=O)NCc1cccs1 | 15µM* | 15µM* | x | x | x
COc1ccc(-c2cc(=O)c3c(OC(C)=O)cc(OC(C)=O)cc3o2)cc1 | u | 7% | x | x | x
C=C(C)CNC(=S)N/N=C(\C)c1ccc(OC)cc1 | 2.9µM* | 3.7µM* | 0 | 2% | 9%
Cc1ccccc1C(=O)NCc1ccc2c(c1)CCN2C(=O)c1ccccc1 | 10µM* | 13µM* | x | x | x
COc1ccc(C(=O)N(C)C2CCCc3ccccc32)cc1OC1CCN(C(C)C)CC1 (centres undefined) | u | 21µM* | -1 | 15% | 5%
Cc1nnc(SCC(=O)NCc2ccco2)n1-c1ccc(F)cc1 | 0% | 5% | -1 | 18% | 21%
NC(=O)CN1CCN(S(=O)(=O)c2ccc(Cl)cc2)CC1 | 1% | 20% | -6 | 11% | 7%
CCCCN(CCCC)C(=O)c1sc2nc(N3CCOCC3)c3c(c2c1N)CCCC3 | u | u | -16 | -2% | 1%
COC(=O)c1cc(S(=O)(=O)N2CCCCC2)c[nH]1 | 9% | 5% | 22 | 0% | 0%
CC(=O)Nc1ccc(S(=O)(=O)N2CCSc3ccccc32)cc1 | 3.7µM* | 4.1µM* | 25 | 13µM* | 21µM*
CCOC(=O)c1c(NC(=O)c2cc(OCC)c(OCC)c(OCC)c2)sc2c1CCCCC2 | 23µM* | u | x | x | x
NC(=O)c1cc(Cl)ccc1OCC(=O)Nc1ccc2c(c1)OCO2 | u | -16% | -18 | 9% | 17%
O=C(CN1CCN(C(=O)c2ccco2)CC1)Nc1cc(Cl)ccc1Cl | -28% | -30% | 4 | -15% | 0%
CCN1C(=O)c2cccc3c(S(=O)(=O)Nc4ccccc4OC)ccc1c23 | 15µM* | 12µM* | -30 | -11% | -1%
COc1ccc(CC(N)c2csc(NC(=O)CCc3ccccc3)n2)cc1 (centres undefined) | 21µM* | 23µM* | u | u | u
CCOC(=O)C1=C(N2CCCCC2)c2cc3c(n2C1=O)CCCC3 | 9.2µM* | u | 0 | -6% | -2%
CCOC(=O)[C@H]1[C@H]2COc3ccc(Cl)cc3[C@@H]2N2C(=O)CN(Cc3ccccc3)C(=O)[C@@]12C | 21µM* | u | -8 | 0% | 0%
CCCOC(=O)CSc1nc(N)c(C#N)c(-c2ccco2)c1C#N | -27% | 5% | -88* | 10% | 13%
COc1ccc(NC(=O)C2CCCN2C(=O)NC2CCCCC2)c(OC)c1 (centres undefined) | -2% | -8% | 5 | u | 17%
SMILES | DT40 TDP1 no CPT | TDP1 cell CPT | IL1B secr inh | HT1080 IDH1KD tx | HT1080-NT tox
Cc1ccc(CN2CCN(/N=C\c3cccc([N+](=O)[O-])c3)CC2)cc1 | u | 3% | -62* | -21% | -17%
CN(C)CCNC(=O)COc1cccc(Cl)c1 | -3% | 5% | -10 | 20% | 3%
COc1cc2c(cc1OC)C(Cc1ccccc1[N+](=O)[O-])=NCC2 | 23µM* | u | 12 | -1% | -1%
CCN(CC(=O)Nc1ccc(NC(C)=O)cc1)C(=O)COc1ccccc1Cc1ccccc1 | -3% | -7% | -15 | -2% | -2%
Cc1cccc(CNc2nc(-c3ccoc3)nc3ccccc23)c1 | 21µM* | u | x | x | x
CCCCOc1ccc(C(=O)Nc2ccc3c(c2)OCO3)cc1 | -8% | 7% | -14 | u | -9%
O=C1Nc2ccccc2-c2nnnn2C1N1CCC(Cc2ccccc2)CC1 (centres undefined) | 18µM* | u | 12 | u | -22%
COc1ccc(-c2csc(NC(=O)CSc3nnnn3C)n2)cc1OC | -22% | -21% | -22 | 4% | 12%
O=C(CN1C(=O)NC2(CCCC2)C1=O)N1CCc2ccccc2C1 | 9% | 15% | 19 | 18% | 19%
Cc1c(C(=O)OCC(C)C)[nH]c2c1C(=O)CC(c1cccs1)C2 (centres undefined) | 3.7µM* | 2.9µM* | 60 | 1.3µM* | 1.6µM*
Cc1cccc(OC(C)C(=O)Nc2nc(-c3ccncc3)cs2)c1 (centres undefined) | 23µM* | u | 61 | -25% | -21%
CCCCN(CC)Cc1ccc(CNC(=O)Nc2ccc(Cl)cc2)o1 | 5.8µM* | 3.3µM* | -62* | u | u
COc1ccc(NC(=O)CN(C)C(=O)c2cccc(S(=O)(=O)N3CCN(Cc4ccccc4)CC3)c2)cc1 | 12µM* | 18µM* | -17 | -24% | u
Cc1ccccc1-c1nn2c(=O)cc(CN3CCN(C(=O)c4ccc(C(C)(C)C)cc4)CC3)nc2s1 | 7.3µM* | 8.2µM* | x | x | x
CC1(C(=O)NS(=O)(=O)C2CC2)CCCN(C(=O)Cc2ccc3ccccc3c2)C1 (centres undefined) | 10µM* | 9.2µM* | 25 | 2% | u
Clc1ccc(-n2cc(COCc3ccccc3)nn2)cc1 | u | -12% | -17 | 22% | 22%
COc1ccc(-c2[nH]ncc2CN2CCCOc3c(cccc3OC)C2)c(OC)c1 | -17% | -13% | -19 | 5% | 13%
O=C(Nc1ccc(-c2csnn2)cc1)C(Cl)(Cl)Cl | 7.3µM* | 16µM* | u | -7% | -28%
Cn1cnc([N+](=O)[O-])c1Oc1cccc2ccccc12 | 29µM* | u | x | 21µM* | u
O=C(/C=C/c1ccc(Cl)cc1)NCc1ccco1 | u | u | -27 | 3% | -2%
COc1ccc(N2CCN(C(=O)Nc3cccc(C(F)(F)F)c3)CC2)cc1 | 18µM* | u | -14 | u | -7%
CC(C)c1nc2sc3c(N4CCCCC4)ncnc3c2c2c1CCCC2 | -3% | 6% | x | x | x
